Results as given in PubChem BioAssay AID1445 (SRMLSC, 2008).
About 910 (0.41%) of roughly 220,000 compounds were called active. The list comes from a sample in which actives are over-represented; it also holds similar structures and randomly drawn compounds. Measured potencies and affinities stand elsewhere. Values without a mark were called inactive.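 How the source made its calls: active means primary inhibition above the hit cutoff, then over 50% inhibition at one or more dose response concentrations (cut at about 23% in these data, passing the limit was not always enough); inconclusive means conflicting primary data, or primary hits not chosen for dose response; inactive means low primary inhibition, or under 50% at every dose.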

target: Aminopeptidase N (Plasmodium falciparum (isolate 3D7)) (UniProt O96935); test: malaria alanyl aminopeptidase activity blockers – biochemical, fluorogenic H-Leu-NHMec substrate, 1536-well (AID 1445); settings: recombinant M1AAP, H-Leu-NHMec fluorogenic kinetic assay; at 30 µM, stronger effect = higher value unless noted;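 further: plate controls were DMSO full reaction for no effect and no enzyme background for full effect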
Sequence (O96935 whole entry, looked up): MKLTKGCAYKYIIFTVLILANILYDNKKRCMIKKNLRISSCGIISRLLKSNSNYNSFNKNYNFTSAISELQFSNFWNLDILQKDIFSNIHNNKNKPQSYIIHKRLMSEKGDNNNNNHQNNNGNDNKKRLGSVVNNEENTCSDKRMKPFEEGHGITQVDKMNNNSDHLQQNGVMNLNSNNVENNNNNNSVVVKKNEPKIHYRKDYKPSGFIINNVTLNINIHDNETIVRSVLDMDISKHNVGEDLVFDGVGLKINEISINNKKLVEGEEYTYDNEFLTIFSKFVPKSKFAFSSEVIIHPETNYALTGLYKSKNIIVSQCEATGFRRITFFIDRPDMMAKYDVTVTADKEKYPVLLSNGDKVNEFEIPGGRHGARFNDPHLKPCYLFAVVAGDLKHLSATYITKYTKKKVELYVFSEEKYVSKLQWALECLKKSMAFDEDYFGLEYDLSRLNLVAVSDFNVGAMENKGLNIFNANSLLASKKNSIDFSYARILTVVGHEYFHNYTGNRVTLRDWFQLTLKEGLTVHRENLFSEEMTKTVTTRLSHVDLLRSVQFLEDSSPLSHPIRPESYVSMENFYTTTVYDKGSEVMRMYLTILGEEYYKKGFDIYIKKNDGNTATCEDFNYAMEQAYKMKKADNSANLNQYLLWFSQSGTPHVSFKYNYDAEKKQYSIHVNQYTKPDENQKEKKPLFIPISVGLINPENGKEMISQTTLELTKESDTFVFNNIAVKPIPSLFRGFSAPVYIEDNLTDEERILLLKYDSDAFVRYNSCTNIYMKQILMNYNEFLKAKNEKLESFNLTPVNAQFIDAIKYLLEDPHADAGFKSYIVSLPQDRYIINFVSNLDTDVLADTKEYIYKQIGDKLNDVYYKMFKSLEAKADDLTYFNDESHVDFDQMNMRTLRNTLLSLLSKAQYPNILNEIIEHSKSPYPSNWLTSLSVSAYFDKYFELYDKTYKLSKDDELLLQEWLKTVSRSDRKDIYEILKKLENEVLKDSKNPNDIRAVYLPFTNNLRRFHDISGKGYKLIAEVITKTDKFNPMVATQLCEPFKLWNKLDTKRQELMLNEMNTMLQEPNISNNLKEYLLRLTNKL

Row | Structure (SMILES) | inhibition
1 | O=C(O)c1cc(-c2ccco2)nc2cc3ccccc3cc12 | 15.5%
2 | CCC(C)[C@H](NC(=O)Nc1ccc(C(C)=O)cc1)C(=O)OC (stereo not given in full) | -5.32%
3 | O=C(c1ccco1)N1CCN(C(c2ccccc2Cl)c2nnnn2Cc2ccco2)CC1 (stereo not given) | 2.33%
4 | CC1CCc2nc3ccc(S(=O)(=O)N4CCC(C(=O)NC5CCCC5)CC4)cc3c(C(=O)O)c2C1 (stereo not given) | 23.4% (active)
5 | O=C(NCCCc1ccccc1)c1cc([N+](=O)[O-])ccc1Cl | 3.08%
6 | FC(F)(F)c1cccc(OCCN2CCN(Cc3ccccc3)CC2)c1 | -0.96%
7 | CC1(C)Cc2nc3sc(C(=O)NCCO)c(N)c3cc2CO1 | 1.79%
8 | C=CCn1c(COc2ccc(Cl)cc2)nnc1SCC(=O)N/N=C/c1ccccc1 | 0.22%
9 | CCOc1ccc(NC(=O)C/C(N)=N/O)cc1 | -8.44%
10 | CCc1ccc(N2CC(C(=O)Nc3cc(C)ccc3F)CC2=O)cc1 (stereo not given) | 1.79%
11 | CCCCn1c(N)c(S(=O)(=O)c2ccc(C)cc2)c2nc3ccccc3nc21 | 12.5%
12 | CCn1c(SCC(=O)NCCc2ccccc2)nnc1-c1cccs1 | 8.15%
13 | O=C(Nn1c(C2CC2)nc2ccccc2c1=O)c1ccco1 | 81.6% (active)
14 | CC1CN(C(=O)c2cc(S(=O)(=O)N3CCCC3)c(Cl)cc2Cl)CC(C)O1 (stereo not given) | -2.85%
15 | Fc1cccc(Nc2nc(Cl)nc(Cl)n2)c1 | 8.99%
16 | COc1ccc(S(=O)(=O)Nc2ccc(O)c(Sc3ncn[nH]3)c2)cc1 | 18%
17 | CCCN=C(C)C1=C(O)c2ccccc2C1=O | 3.71%
18 | CCOC(=O)N1CCN(c2cc(=O)n(-c3ccccc3Cl)c(=O)[nH]2)CC1 | -0.91%
19 | CC(C)(C)NC(=O)C(c1ccncc1)N(Cc1cccs1)C(=O)c1csnn1 (stereo not given) | -14%
20 | Cc1ccc(C(=O)NCCN2CCNC2=O)cc1 | -8.25%

Row | Structure (SMILES) | inhibition
21 | CCc1nnc(N/N=C/c2c(Cl)cccc2Cl)n1N | 1.62%
22 | CC(C)CN1C(=O)/C(=C/c2c(N3CCc4ccccc4C3)nc3ccccn3c2=O)SC1=S | 2.88%
23 | CN(C(=O)c1ccccc1)C1(C)CCS(=O)(=O)C1 (stereo not given) | -2.77%
24 | CSc1ccc(-c2nnn(CC(=O)NCc3ccccc3)n2)cc1 | -1.85%
25 | O=C(CCc1nc(-c2ccccc2F)no1)NCc1ccco1 | 8.13%
26 | C=CCn1c(SCC(=O)/C(C#N)=C(\C)N)nc2sc(CC)cc2c1=O | 5.1%
27 | N#Cc1cc2c(nc1SCc1ccccc1)CCC2 | -3.56%
28 | CCOc1cc(/C=N/O)ccc1OS(=O)(=O)c1ccc(C)cc1 | 13.6%
29 | COc1cccc2c(=O)c3cccc(N)c3[nH]c12 | 17.7%
30 | COc1cccc(NS(=O)(=O)c2ccc3c(c2)C2C=CCC2C(c2ccc(C(=O)O)cc2)N3)c1 (stereo not given) | 22.8%
31 | COc1cc(/C=C2\SC(=S)N(NC(=O)c3cccnc3)C2=O)ccc1O | 19.8%
32 | CCOC(=O)c1ccccc1NC(=O)Cn1c(-c2nonc2N)nc2ccccc21 | -0.93%
33 | Cc1ccc(-c2cc(-c3ccccc3)c3c(N)c(S(C)(=O)=O)sc3n2)cc1 | 14.5%
34 | Cc1cc(C)c2c3c(sc2n1)C1(CCSCC1)C(C#N)=C(N)O3 | 9.27%
35 | CCNC(=S)N1CCC(NC(=O)c2ccco2)CC1 | -4.14%
36 | CCO[C@H]1OC(C(=O)N2CCOCC2)=C[C@@H](c2ccc(Br)cc2)[C@@H]1CCCO | -2.33%
37 | N#Cc1sc2nc(-c3cccs3)cc(-c3ccccc3)c2c1N | 13.3%
38 | Nc1ccc2nc(-c3ccccc3)[nH]c2c1 | 1.94%
39 | Cc1cnc(C(=O)Nc2cccc3cccnc23)cn1 | 24.3% (active)
40 | Oc1ccc(Cl)cc1N=Cc1sc2ccccc2c1Cl | 21%

Row | Structure (SMILES) | inhibition
41 | CCc1nnc(NC(=O)CSc2nnc(-c3ccco3)o2)s1 | -0.37%
42 | CC(=O)Nc1cc(C(=O)OC(C(=O)c2ccccc2)c2ccccc2)ccc1C (stereo not given) | 2.38%
43 | CCC/C(O)=C1\C(=O)CCCC1=NCCc1ccc(OCC)c(OCC)c1 | 5.18%
44 | Cc1ccc(OCC(=O)Nc2cccc(-c3nnc(-c4ccccc4)o3)c2)c(C)c1 | 2.43%
45 | Cc1cc(C(=O)N2CCC(C)CC2)on1 | 9.58%
46 | O=C(Nc1ccc2snnc2c1)N1CCSCC1 | 6.62%
47 | O=C(NCc1ccc2c(c1)OCO2)C1CC(=O)N(CCc2ccccc2)C1 (stereo not given) | 0.19%
48 | COC(=O)N/N=C(\C)c1ccc(-n2ccnc2)cc1 | -0.5%
49 | Cc1ccc(S(=O)(=O)c2c(C)nn(C(C)(C)C)c2OC(=O)c2ccco2)cc1 | 27.3% (active)
50 | Cc1ccc(-c2ccc(/C=N\NC(=O)c3cc4c(ccc5ccccc54)o3)o2)cc1[N+](=O)[O-] | 2.34%
51 | O=C(N/N=C/c1ccc(O)c(O)c1)C1c2ccccc2Oc2ccccc21 | 25.6% (active)
52 | CC(C)C(=O)Nc1cccc(-c2nc3ccccc3o2)c1 | 1.29%
53 | C=CCn1c(CNc2ccc(C)cc2)nnc1SCC(=O)N/N=C/c1ccc(O)cc1O | 37% (active)
54 | Cc1cc2oc(=O)c3c(c2cc1OCc1nn[nH]n1)CCCC3 | 10.1%
55 | Cn1c(SCC(=O)N2CCOCC2)nnc1-c1cccc(NC(=O)c2ccccc2)c1 | 16.6%
56 | COC(=O)c1ccc(COc2ccc(/C=N/Nc3cccc(C(=O)O)c3)cc2)cc1 | 5.29%
57 | COc1ccc(C2c3c(noc3C)CC(C)(O)C2C(C)=O)cc1 (stereo not given) | 0.23%
58 | CN1c2ccsc2C(O)=C(C(=S)Nc2ccccc2)S1(=O)=O | 7.91%
59 | Cn1nnnc1Sc1c(Cl)cccc1[N+](=O)[O-] | -3.63%
60 | Cc1cccc(-c2nc3ccccc3c(=O)n2NC(=O)c2cccnc2Cl)c1 | 8.24%
